Screening data as filed in PubChem BioAssay.
tim23-1 inh – growth inhibitors of tim23-1 mutant yeast | S. cerevisiae tim23-1 growth, BacTiter-Glo luminescence, 24 h | inhibition, % at 20 µM | actives 1.3% (n = 330,000) | AID 463212;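 active = growth inhibition of the mutant yeast at or above 50%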;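 also: temperature-sensitive mutant grown at 25 °C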
SKKanGAS inh – blocks kanamycin growth of S. pyogenes SKKanGAS strain; actives 1.3% (n = 300,000); AID 1662; BacTiter-Glo, 6 h; inhibition, % at 7.5 µM;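 active = mean replicate score, as percent of positive control median, at least 50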;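 also: strain carries kanamycin resistance gene driven by streptokinase promoter and grows in 40 µg/ml kanamycin; loss of luminescence reflects streptokinase promoter inhibition or plain growth inhibition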
NALP1 inh – blocks the NALP1 inflammasome reconstituted in yeast; S. cerevisiae NALP1/ASC/caspase-1 growth, X-gal OD620, 72 h; inhibition, % at 10 µM; actives 0.61% (n = 280,000); AID 2071; in the data active = inhibition mostly above about 24%, no sharp cut-off; inactive = mostly below about 32%
tim10-1 inh – inhibits growth of tim10-1 mutant yeast; S. cerevisiae tim10-1 ts strain growth, BacTiter-Glo, 24 h; inhibition, % at 20 µM; actives 2.2% (n = 330,000);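 active = inhibition of at least 40%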;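 also: mutant grown at 25 °C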
PfHsp90 yeast 2 – inhibits growth of yeast expressing Plasmodium falciparum Hsp90; S. cerevisiae expressing PfHsp90, BacTiter-Glo ATP, 48 h; yeast lacking PDR1 and PDR3 efflux regulators; inhibition, % at 9.4 µM; actives 0.32% (n = 310,000);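 active = every replicate shows inhibition above about 80%, whatever the replicate mean, limit read from the data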
TIM10 inh – inhibits growth of TIM10 yeast strain | S. cerevisiae TIM10 strain growth, BacTiter-Glo luminescence, 24 h | inhibition, % at 10 µM | actives 1.4% (n = 330,000);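 active = inhibition of 40% or more at the single tested concentration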;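 also: wild-type TIM10 isogenic control strain grown at permissive 25 °C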
tim10 confirm – TIM10 yeast growth inhibition, confirmed | actives 63% (n = 4,600) | inhibition, % at 10 µM | S. cerevisiae tim10 strain growth, BacTiter-Glo luminescence, 24 h | shares compounds with TIM10 inh;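 active = inhibition of yeast growth at or above a set limit in either of two replicates at 10 µM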; also: this counterscreen used the strain with wild-type TIM10
Of the large screens only hits and unclear results are named; the others gave an inactive call (follow-up assays come after a bar, where shown). Hits are enriched below; roughly 4.8% of the tested compounds scored in any of these assays.

Cc1ccccc1C1C(C#N)=C2N=C(N)c3c(sc4c3CCCCC4)N2C2=C1C(=O)CC(C)(C)C2 (stereo unspecified)	none (no result: PfHsp90 yeast 2)
COc1ccc(NC(=S)N/N=C2\CC(C)(C)Oc3ccc(O)cc32)cc1	TIM10 inh 41 | tim10 confirm inactive
CCc1ccc2[nH]c(=O)c(C(c3nnnn3Cc3ccco3)N3CCC(C)CC3)cc2c1 (stereo unspecified)	TIM10 inh 41 | tim10 confirm inactive
O=C(CSc1n[nH]c(-c2ccccc2Br)n1)NCCN1C(=O)CSC1=O	none
Cc1ccsc1/C=N/NC(=S)NCc1ccccc1	TIM10 inh 54.0 | tim10 confirm 43.8
CCCCn1c(-c2csc3c2CCCC3)n[nH]c1=S	TIM10 inh 43 (no result: PfHsp90 yeast 2) | tim10 confirm inactive
O=S1(=O)C=C(Oc2ccc3ccccc3c2)c2ccccc21	TIM10 inh 42 | tim10 confirm 42
O=C1CC(C(=O)Nc2nccs2)C(c2ccccc2)O1 (stereo unspecified)	none
CC1(C)CC(=O)c2cc(OCC(=O)N3CCN(c4ccccc4F)CC3)ccc2O1	none
CC(C)(C)C(=O)/C=c1\[nH]c(=O)/c(=C\c2ccccc2F)s1	none
CC1CCN(S(=O)(=O)c2ccc3c(c2)CCN3C(=O)C2CCC2)CC1	none
Cc1cc(Cl)ccc1OCCCC(=O)NCCc1nnc2ccccn12	none
COc1cccc(NC(=S)N(CCN(C)C)C(C)c2cccnc2)c1 (stereo unspecified)	none
O=C1CC(N2CCC(c3nc4ccccc4o3)CC2)C(=O)N1c1ccc(Cl)c(C(F)(F)F)c1 (stereo unspecified)	PfHsp90 yeast 2 104, TIM10 inh 43 | tim10 confirm inactive
COc1cccc(CNC(=O)C2CCN(S(=O)(=O)c3ccc4c(c3)CC(C)N4C(=O)C3CC3)CC2)c1 (stereo unspecified)	none
CC(NC(=S)Nc1cccc(C(F)(F)F)c1)C(C)(C)C (stereo unspecified)	TIM10 inh 45 (no result: PfHsp90 yeast 2) | tim10 confirm inactive
Cc1ccc(C)c2nc3sc(C(=O)N4CCCc5ccccc54)c(N)c3cc12	TIM10 inh 46 | tim10 confirm inactive
CCOC(=O)N1CCN(C(=O)c2ccc3c(c2)N=C(CC)c2cc(C)ccc2S3)CC1	TIM10 inh 40 | tim10 confirm inactive
Cc1cccc(C)c1NC(=O)Cn1c(=O)n(CCCC(=O)NC2CCN(Cc3ccccc3)CC2)c(=O)c2ccccc21	none
CCC(=O)N1N=C(c2ccccc2)CC1c1ccccc1 (stereo unspecified)	none
CCc1ccccc1NC(=S)N(Cc1ccco1)C(C)c1cccs1 (stereo unspecified)	TIM10 inh 80.9 | tim10 confirm inactive
CCc1nc2sc3c(c2c(=O)n1N)CC(C)(C)OC3	none
Cc1nc2oc3c(NCc4ccccc4)ncnc3c2c2c1COC(C)(C)C2	TIM10 inh 41 | tim10 confirm inactive
Nc1nnc(SCCCC(=O)c2ccc(Br)cc2)s1	TIM10 inh 40.1 | tim10 confirm inactive
Nc1c(-c2ccccc2)cnn1-c1ccccc1	none
CCS(=O)(=O)c1nc(S(=O)(=O)c2ccc(Cl)cc2)c(N2CCc3ccccc3C2)s1	none
COc1ccccc1N1CCN(CCCCOc2c(OC)cccc2OC)CC1	none
Cc1ccc2nc(Cl)c(CN(C(=O)c3cnccn3)C3CCCCC3)cc2c1	TIM10 inh 41 | tim10 confirm 28
O=C(c1cc2ccccc2oc1=O)N(Cc1ccco1)Cc1cccs1	none (no result: PfHsp90 yeast 2)
Cc1ccc(OCC(=O)O/N=C(\N)c2ccncc2)c(C)c1	none
CCOc1ccc(C2CC(c3ccc(F)cc3)n3ncnc3N2)cc1 (stereo unspecified)	TIM10 inh 40.1 | tim10 confirm 42.3
O=C(Nc1cccnc1)c1ccc([N+](=O)[O-])s1	TIM10 inh 56 (no result: SKKanGAS inh, NALP1 inh) | tim10 confirm 53
O=S(=O)(c1ccc(Oc2ncnc3scc(-c4ccccc4)c23)cc1)N1CCOCC1	none
O=C(Nc1cccc(F)c1)c1c(O)c2ccccc2[nH]c1=O	none
Cc1ccc2nc(-c3ccc4c(c3)NC(=O)CO4)cn2c1	TIM10 inh 46 | tim10 confirm 45
O=C(C1CCCN(S(=O)(=O)c2ccc(Cl)cc2)C1)N(Cc1cccs1)C1CC1 (stereo unspecified)	TIM10 inh 43.4 | tim10 confirm inactive
COc1ccc(/C=C/C(=O)Nc2ccc(NC(C)=O)cc2)cc1S(=O)(=O)N1CCOCC1	TIM10 inh 96 (no result: NALP1 inh) | tim10 confirm inactive
O=c1c2ccccc2sn1-c1ccc(F)cc1	TIM10 inh 55 (no result: SKKanGAS inh, NALP1 inh) | tim10 confirm 64
CC(=O)CSc1ncnc2sc3c(c12)CCC(C)C3 (stereo unspecified)	TIM10 inh 43.2 | tim10 confirm inactive
Cc1ccc(S(=O)(=O)n2ccnc2)cc1C	none
CCn1c(SCC(=O)N(C)C2CCCCC2)nc2cc(S(N)(=O)=O)ccc21	TIM10 inh 41 (no result: SKKanGAS inh, NALP1 inh) | tim10 confirm inactive
Cc1ccc(C(=O)Nc2ncn[nH]2)cc1	none
Cc1ccc([N+](=O)[O-])cc1N=Nc1c(C)[nH]n(C(N)=S)c1=O	TIM10 inh 43.2 | tim10 confirm 34.0
COc1ccc(S(=O)(=O)n2nc(OC(=O)c3ccccc3)cc2N)cc1	TIM10 inh 49.5 | tim10 confirm inactive
CCCC(O)(c1ccc(Cl)cc1)C(CN1CCOCC1)c1ccccc1 (stereo unspecified)	none
On1onc2c3cc(-c4ccccc4)nc3ccc21	TIM10 inh 61 (no result: SKKanGAS inh) | tim10 confirm 53
C=CCn1c(SCC(=O)N(C)CC(=O)Nc2ccc(C)cc2)nnc1-c1ccncc1	none (no result: SKKanGAS inh, NALP1 inh)
Cc1ccccc1Cn1nnc2c1C(=O)c1ccccc1C2=O	none (no result: NALP1 inh)
Cn1c(SC(C(=O)Nc2ccc(F)cc2)c2ccccc2)nc2ccccc21 (stereo unspecified)	TIM10 inh 45.9 | tim10 confirm 43.3
CC(=O)Nc1cc(C(=O)N2CCc3ccccc3C2)ccc1Sc1ccc(Cl)cc1	TIM10 inh 42 | tim10 confirm inactive
Cc1ccc(C(=O)N2CCN(c3ccccn3)CC2)cc1[N+](=O)[O-]	none
Cc1[nH]c2ccccc2c1C(=O)COC(=O)c1ccc([N+](=O)[O-])s1	SKKanGAS inh 51, TIM10 inh 71 | tim10 confirm 83
COC(=O)c1sc(-c2cccs2)cc1N	none (no result: NALP1 inh)
CC(C)CCOP(=O)(c1ccc(N(C)C)cc1)C(O)c1ccc(C(C)C)cc1 (stereo unspecified)	none | tim10 confirm 36.3
Cc1cc(C)c(S(=O)(=O)N2CCC(C(=O)NCc3ccc(Cl)cc3Cl)CC2)c(C)c1	PfHsp90 yeast 2 127, TIM10 inh 56 | tim10 confirm 51
CCCN=C(C)c1c(-c2ccccc2)[nH]n(-c2nc3ccccc3s2)c1=O	TIM10 inh 45 (no result: PfHsp90 yeast 2) | tim10 confirm 40
Cc1ccc(C(=O)OCC(=O)c2c(N)n(C)c(=O)n(C)c2=O)cc1S(=O)(=O)N1CCCCC1	none
Cc1cc(C)nc(NC2=NCC(=O)N2c2cccc(Cl)c2)n1	none (no result: PfHsp90 yeast 2)
